BRCA1 expr act – BRCA1 expression activation. 1.1% of 380,000 active. MCF7-BRCA1-FFLuc reporter, luminescence, 48 h; response scale: scaled: vehicle 0%, 10 µM genistein 100%. Potency, µM (highest dose often 46.1 µM), actives largely listed as activators; also: nearly all actives have a fitted effect of over 80% in size
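MCF7-BRCA1-FFLuc, 2000 cells/well; 2 h attach, 37 °C/5% CO2; compound 48 h; luciferase substrate 15 min; luminescence end-point. Norm. to genistein 10 microM max activation and DMSO; concentration-response curves fitted.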
TSHR antagonist – human thyrotropin receptor antagonism. P16473. activity change, negative = inhibition, % at 11.5 µM. TSHR-expressing cells, TSH-stimulated cAMP HTRF, 2 h; hits give low values. 0.2% of 330,000 active. AID 504810;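 active = activity change below a set negative limit, meaning inhibition stronger than a set level, cut at about -70% in these data; inconclusive = activity change between two set negative limits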
Target sequence (P16473 whole entry, looked up): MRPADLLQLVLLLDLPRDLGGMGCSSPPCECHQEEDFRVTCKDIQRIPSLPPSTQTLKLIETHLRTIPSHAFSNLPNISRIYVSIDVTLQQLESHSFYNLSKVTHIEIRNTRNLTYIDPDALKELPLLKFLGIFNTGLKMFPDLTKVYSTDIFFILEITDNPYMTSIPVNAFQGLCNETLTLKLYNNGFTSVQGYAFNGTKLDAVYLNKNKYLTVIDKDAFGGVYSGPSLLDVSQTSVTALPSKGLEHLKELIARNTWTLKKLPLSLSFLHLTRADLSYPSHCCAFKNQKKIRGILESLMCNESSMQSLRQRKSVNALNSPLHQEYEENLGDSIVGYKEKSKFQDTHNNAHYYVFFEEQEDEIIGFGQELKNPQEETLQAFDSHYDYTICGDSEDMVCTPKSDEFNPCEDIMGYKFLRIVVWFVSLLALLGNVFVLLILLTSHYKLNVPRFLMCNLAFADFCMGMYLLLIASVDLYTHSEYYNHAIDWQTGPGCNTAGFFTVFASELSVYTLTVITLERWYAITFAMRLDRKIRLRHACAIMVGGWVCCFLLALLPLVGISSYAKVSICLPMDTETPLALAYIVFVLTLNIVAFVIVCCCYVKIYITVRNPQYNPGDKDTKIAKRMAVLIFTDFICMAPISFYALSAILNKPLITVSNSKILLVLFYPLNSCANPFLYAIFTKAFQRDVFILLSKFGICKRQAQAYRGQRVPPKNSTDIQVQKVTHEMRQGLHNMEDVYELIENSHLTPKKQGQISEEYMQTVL
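TSHR-expressing cells, 200/well, pre-treated with compound, then stimulated with EC80 TSH (4nM final) for 2 hours at 37 deg C. cAMP measured by competitive HTRF: anti-cAMP cryptate antibody in lysis buffer plus cAMP-d2, read after 30 minutes at room temperature.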
TSG101-PTAP inh – blocks PTAP/TSG101 interaction to inhibit HIV-1 budding; Q99816; Fluorescence polarization, FITC-PTAP peptide / Tsg101 binding; Potency, µM (top dose mostly 115 µM), usual class: inhibitors; 340,000 tested, under 10 active; AID 493005; active = well fitted inhibition curve with a large enough effect in the main read-out, with a control signal flat, not every such curve was filed as active; inconclusive = small, poorly fitted or top-dose-only effect, or effect the other way, or a change in a side signal; inactive = no such curve, though single readings can be large or run the other way
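FP read-out: FITC-PTAP peptide, 50 nM final, binding Tsg101 binding domain, 10 uM final; 20 min, r.t.; 10 mM HEPES pH 7.5, 0.15 M NaCl, 0.01% Tween 20, 3 mM EDTA, 0.1 mM TCEP.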
ASM inhibitor – inhibitors of human secretory acid sphingomyelinase; 0.006% of 340,000 active; placental ASM, HMU-PC fluorogenic substrate, 60 min; P17405; Potency, µM (highest dose often 57.5 µM), hits mostly inhibitors
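Fluorescence read-out (Ex 386 nm, Em 447 nm) after stopping the reaction at pH 10. Enzyme: ASM from human placenta; substrate HMU-PC0, 9 uM final; 60 min, 37 °C. Compound preincubation 10 min, ambient temperature.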
Anesthetic bind – binds horse apoferritin like a general anesthetic. P02791. apoferritin/1-aminoanthracene competitive binding, fluorescence. Potency, µM (titrated, usually from 77.5 µM), hits mostly inhibitors. 0.074% of 350,000 active; also: nearly all actives have a fitted effect of over 20% in size
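10 uM apoferritin + 50% sat. 1-AMA, PBS; cpd 10 min RT; Ex380/Em535 endpoint; normalized to free probe vs complex; 4-param Hill fit; propofol titration as pos. ctrl.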
A number is an active result; - = inactive; ? = inconclusive; . = not tested or not shown; [ ] = remark or other dose. This is a sample that favours compounds with a hit; in the whole collection about 1.2% have one here. Unless noted, calls follow the shape of the dose curve; as a rule, active = well fitted curve in the direction sought with a large enough effect; inconclusive = small, poorly fitted or top-dose-only effect, or another doubt; inactive = no such curve, though single readings can be large; an effect the other way counts as inactive or inconclusive.

SMILES	BRCA1 expr act	TSHR antagonist	TSG101-PTAP inh	ASM inhibitor	Anesthetic bind
CCN(Cc1cccc(S(=O)(=O)O)c1)c1ccc(C(=C2C=CC(=[N+](CC)Cc3cccc(S(=O)(=O)O)c3)C=C2)c2ccc(O)cc2S(=O)(=O)O)cc1	-	.	.	.	.
O=C(CCC1CCCCC1)NCc1ccc(F)cc1	-	-	-	-	-
COc1ccc(/C=N/Nc2ccccn2)c(OC)c1OC	11µM	-	-	-	-
CC[N+](C)(C)c1ccc(/C=C/c2ccc3ccccc3n2)cc1	-	.	.	.	.
c1ccc(OCc2nc(-c3cccs3)no2)cc1	11µM	-	.	-	?
CN(C)c1ccc(/C=C/c2sc3ccccc3[n+]2Cc2ccccc2)cc1	-	.	.	.	.
O=C1C2C3C=CC(CO)(O3)C2C(=O)N1c1ccccc1-c1ccccc1 (stereo not given)	-	-73	-	-	-
O=C(Nc1ccccc1F)c1cnn2c1NC(=C1CC1)C=C2C(F)F	-	.	.	.	.
Nc1cccc(-c2nc3ccccc3[nH]2)c1	10µM	-	-	-	-
CNCC(=O)c1c[nH]c2ccccc12	-	.	.	.	.
Cc1[nH]c2ccccc2c1C(c1c[nH]c2ccccc12)c1c(C)[nH]c2ccccc12	-	.	.	.	.
Cc1occc1C(=O)N/N=C/c1cccs1	13µM	-	-	-	-
Cc1ccc(NC(=O)c2ccc3snnc3c2)cc1	-	-	-	-	-
COc1ccc(-c2nn(-c3ccccc3)cc2CO)cc1	?	-	-	-	-
CCOc1cc(C2NN=C(c3ccc(C)cc3)S2)ccc1O (stereo not given)	?	-	-	-	-
Oc1ccc(/C=C\c2cc(O)cc(O)c2)cc1	.	.	.	.	-
O=c1c(N2CCCCC2)coc2ccccc12	8.91µM	-	-	-	-
COc1ccc(/C(N)=N/OC(=O)c2cccs2)cc1OC	8.9µM	-	-	-	-
CCCc1cc(C(=O)Nc2cc(C)ccc2O)no1	2.82µM	-	-	-	-
Nc1nc2ccccc2n1/N=C/c1ccc2c(c1)OCO2	5.62µM	-	-	-	-
COc1ccc(OCc2cc(C(=O)N3CCSCC3)no2)c(Cl)c1	11µM	-	-	-	?
CS(=O)(=O)c1ccccc1COC(=O)Nc1ccc(Cl)cc1	-	-	-	-	-
O=C(N/N=C1/C[C@@H](O)[C@@H](O)[C@@H]2[C@@H]3C(=O)N(Cc4ccccc4)C(=O)[C@H]3CC[C@H]12)OCc1ccccc1	.	.	.	.	-[15.3 µM]
Cc1c(C(=O)O)sc(=S)n1-c1ccc(Cl)cc1	-	-	-	-	-
NS(=O)(=O)c1ccc(CCNC(=O)c2cc3ccccc3s2)cc1	-	-103	-	-[11.5 µM]	-
SMILES	BRCA1 expr act	TSHR antagonist	TSG101-PTAP inh	ASM inhibitor	Anesthetic bind
O=c1oc2ccccc2nc1/C=C(\O)c1ccccc1	3.5µM	-	-	-	-
COc1cccc(CCNC(=O)c2cc(COc3ccc(C)c(C)c3)on2)c1OC	5.62µM	.	.	.	.
O=C(/C=C/c1ccccc1Cl)NCc1cccs1	3.98µM	-	-	-	-
COCCn1c(C)cc(C(=O)COC(=O)c2cncc(Br)c2)c1C	?	-	-	-	-
CCOC(=O)c1snc(C(=O)NC2CCCCC2)c1N	7.1µM	-	-	-	?
CCN(CC)C(=O)CCCSc1nnc(Nc2ccccc2F)s1	4.5µM	-	-	-	-
NC(N)=NCCC[C@H](NC(=O)[C@H](Cc1ccccc1)NC(=O)[C@@H]1CCCN1C(=O)[C@H](CO)NC(=O)[C@H](Cc1ccccc1)NC(=O)CNC(=O)[C@@H]1CCCN1C(=O)[C@@H]1CCCN1C(=O)[C@@H](N)CCCN=C(N)N)C(=O)O	.	.	.	.	-
CCOC(=O)c1ccc2[nH]c(C)c(C)c2c1	12.6µM	.	-	-	.
Fc1ccc(COc2ccc(-c3nnco3)cc2)c(Cl)c1	8.9µM	-	-	-	-
COc1ccc(NC(=O)c2cccc(Oc3ccccc3)c2)cn1	-	-	-	-	-
Cc1cccc(NC(=O)c2cnn3ccccc23)c1C	13µM	-	-	-	-
CC[C@H](C)[C@H](NC(=O)CNC(=O)[C@H](C)NC(=O)[C@H](C)N)C(=O)NCC(=O)N[C@H](C(=O)N[C@@H](CC(C)C)C(=O)N[C@H](C(=O)N[C@H](C(=O)O)C(C)C)[C@@H](C)O)[C@@H](C)CC	.	.	.	.	-
Cc1ccc(Cn2ccc(=O)c(OCc3ccccc3)c2C)cc1	11.2µM	-	-	-	-
O=C(Cn1cc(SCc2ccccc2Cl)c2ccccc21)N1CCOCC1	11µM	-	-	-	-
Cc1ccc(-c2nc3c(c(SCC(=O)N4CCOCC4)n2)Cc2c(CO)cnc(C)c2O3)cc1	-	-	-	-	?
CCOc1ccc2cc(C#N)c(SCC(=O)OCc3ccccc3)nc2c1	-	.	.	.	.
O=C(NCCSCc1ccco1)Nc1ccc(Cl)cc1	8.91µM	.	-	-	-
Cc1[nH]c2ccccc2c1C(=O)C(=O)Nc1ccc2c(c1)OCO2	2.51µM	-	-	-	-
Cc1cc(NC2CCCCC2)nc(-n2nc(C)cc2C)n1	.	-	.	.	.
CCCCCCCCCCCCCCCCOC(=O)N1CCN(/[N+]([O-])=N/Oc2ccc([N+](=O)[O-])cc2[N+](C)=O)CC1	-	.	.	.	.
Cc1[nH]c2ccccc2c1C(=O)CNc1ccc(Br)cc1	-	.	.	.	.
Cc1ccc2c(c1)sc1nc(=O)n(-c3cccc(Cl)c3)c(=O)n12	1.4µM	-	-	-	-
Cc1nn(-c2ccc(Cl)c(Cl)c2Cl)c(=O)c2ccccc12	-	-	-	-	17.8µM
CCOc1ccc2c(c1)c(N=Nc1cccc(C(=O)O)c1)c(O)n2C	10µM	-	-	-	-
C[C@H](NC(=O)[C@@H](Cc1c[nH]c2ccccc12)NC(=O)[C@@H](N)Cc1cnc[nH]1)C(=O)N[C@@H](Cc1c[nH]c2ccccc12)C(=O)N[C@H](Cc1ccccc1)C(=O)N[C@@H](CCCCN)C(N)=O	.	.	.	.	-
SMILES	BRCA1 expr act	TSHR antagonist	TSG101-PTAP inh	ASM inhibitor	Anesthetic bind
CCOC(=O)c1sc(N/N=C/c2cccc(C)c2)nc1C	2.8µM	-	-	-	-
Cn1nc(C(F)(F)F)c(-c2cccc(C(F)(F)F)c2)c1NC(=O)CSCC(=O)O	-	-74.4	-	-	-
Cc1cccc(C)c1NC(=O)c1c[nH]c2ccccc12	3.5µM	-	-	-	-
O=C(NCCN1CCOCC1)c1sc2cc(Cl)ccc2c1Cl	?	-	-	-	-
C=C1CCN(C(C(=O)O)C(C)C)S(=O)(=O)c2ccccc21 (stereo not given)	.	.	.	.	-
Cc1occc1C(=O)N/N=C/c1ccc(OCc2ccccc2)cc1	6.31µM	-	-	-	-
O=C(CSc1ccc(-c2cccs2)nn1)c1cccs1	11µM	-	-	-	?
CCOc1ccc(-c2ccc(SCC)nn2)cc1	-	-	-	-	-
O=[N+]([O-])c1ccc(Nc2nc(NCCN3CCOCC3)nc(Nc3ccc(I)cc3)n2)cc1	-	.	.	.	.
COC(=O)c1ccccc1NC(=O)CN(c1ccc(OC)cc1)S(C)(=O)=O	-	-	-	-	-

Screens (PubChem)
